Measurements: PubChem BioAssay (NCATS)
Values joined by “and” are separate entries in the source; they are usually repeats but may differ in a detail not shown here. Equal entries are not always repeated. Inconclusive results are not listed. Entries that show only a call come without a potency. Active and inactive are the calls of the source. Calls come from the whole dose curve; as a rule, active = well fitted curve in the direction sought with a large enough effect; inconclusive = small, poorly fitted or top-dose-only effect, or another doubt; inactive = no such curve, though single readings can be large; an effect the other way counts as inactive or inconclusive.

Test: qHTS of pediatric cancer cell lines to identify multiple opportunities for drug repurposing: Primary screen for RD cells (AID 1347104); note: nearly all actives have a fitted effect of over 55% in size
Settings: RD rhabdomyosarcoma viability, CellTiter-Glo luminescence, 48 h; series mostly up to 46 µM
In short: (§1)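 Luminescence from CellTiter-Glo served as readout of metabolically active cells after 48 h compound exposure. Titrations: MIPE 11-point, from 0.78 nM; NPC 8-point, from 0.59 nM (final). Concentration-response curves came straight from the primary screen.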
Potency is the fitted concentration of half-maximal effect.

Row | SMILES | Potency
1 | COc1ccc(-c2coc3cc(O)cc(O)c3c2=O)cc1 | inactive
2 | CC=CC[C@@H](C)C(=O)[C@H]1C(=O)N[C@@H](C(C)C)C(=O)N(C)CC(=O)N(C)[C@@H](CC(C)C)C(=O)N[C@@H](C(C)C)C(=O)N(C)[C@@H](CC(C)C)C(=O)N[C@@H](C)C(=O)N[C@H](C)C(=O)N(C)[C@@H](CC(C)C)C(=O)N(C)[C@@H](CC(C)C)C(=O)N(C)[C@@H](C(C)C)C(=O)N1C | inactive
3 | CN(C)C1CCN(C(=O)c2ccc(NC(=O)Nc3nc(N4CCOCC4)nc(N4CCOCC4)n3)cc2)CC1 | 0.0662 µM (active)
4 | CC(C)(Cc1ccc2ccccc2c1)NC[C@@H](O)COc1cccc(Cl)c1C#N | inactive
5 | CC(C)(C)NC(=O)Nc1cccc(Nc2ncc(F)c(NC(C)(C)CO)n2)c1 | inactive
6 | CC(C)(C)COc1ccc(-n2cc(C(=O)O)cn2)cc1C#N | inactive
7 | CC1(C)CCC2=C(O1)c1ccccc1C(=O)C2=O | 33.2 µM (active)
8 | CC(=NNC(=S)N1CCC1)c1ccccn1 | 0.003 µM (active)
9 | N#Cc1ccc(NC(=O)Nc2ccccc2Br)c2n[nH]nc12 | inactive
10 | COC(=O)[C@@H]1[C@H]2C[C@H]3c4[nH]c5ccccc5c4CCN3C[C@@H]2CC[C@@H]1O | inactive
11 | CO[C@H]1C[C@@H]2CC[C@@H](C)[C@@](O)(O2)C(=O)C(=O)N2CCCC[C@@H]2C(=O)O[C@H]([C@H](C)C[C@@H]2CC[C@H](OP(C)(C)=O)[C@H](OC)C2)CC(=O)[C@H](C)C=C(C)[C@@H](O)[C@@H](OC)C(=O)[C@H](C)C[C@H](C)C=CC=CC=C1C | inactive
12 | CC1(C)CCC[C@@]2(C)[C@@H]1CC[C@@]1(C)OC(=O)C[C@H]21 | inactive
13 | O=C(NCc1ccncc1)C12C[C@H]3C[C@@H](C1)CC(c1ccc(Cl)cc1)(C3)C2 | 10.5 µM (active)
14 | COc1ccc2cc(-c3nc(-c4ccc(S(C)=O)cc4)[nH]c3-c3ccncc3)ccc2c1 (stereo unspecified) | inactive
15 | CO[C@@H](C(=O)N1Cc2[nH]nc(NC(=O)c3ccc(N4CCN(C)CC4)cc3)c2C1)c1ccccc1 | 5.26 µM (active)
16 | CC1=C(/C=C/C(C)=C/C=C/C(C)=C/C(=O)Nc2ccc(O)cc2)C(C)(C)CCC1 | 26.6 µM (active)
17 | O=C(O)[C@H]1O[C@H](Oc2cc3oc(-c4ccccc4)cc(=O)c3c(O)c2O)[C@H](O)[C@@H](O)[C@H]1O | inactive
18 | Cc1c(O)cccc1C(=O)N[C@@H](CSc1ccccc1)[C@H](O)CN1C[C@H]2CCCC[C@@H]2C[C@@H]1C(=O)NC(C)(C)C | 26.4 µM (active)
19 | COc1ncc(-c2ccc3nccc(-c4ccnnc4)c3c2)cc1NS(=O)(=O)c1ccc(F)cc1F | 0.372 µM (active)
20 | Cc1c[nH]c(C=C2C(=O)Nc3ccccc32)c1CCC(=O)O | inactive
21 | CCc1ccc(C=C2SC(=S)NC2=O)cc1 | inactive
22 | O=C1Nc2ccc(Cl)cc2C(C#CC2CC2)(C(F)(F)F)O1 (stereo unspecified) | 41.8 µM (active)
23 | N#CC1(c2ccc(NC(=O)c3cccnc3NCc3ccncc3)cc2)CCCC1 | inactive
24 | O=C(CCCCCCC(=O)Nc1ccccc1)NO | 5.31 µM (active) and 6.62 µM (active)

Test: qHTS of pediatric cancer cell lines to identify multiple opportunities for drug repurposing: Primary screen for MG 63 (6-TG R) cells (AID 1347105); note: nearly all actives have a fitted effect of over 50% in size
Settings: MG 63 (6-TG R) viability, CellTiter-Glo, 48 h; series mostly up to 46 µM
In short: as §1

Row | SMILES | Potency
25 | COc1ccc(-c2coc3cc(O)cc(O)c3c2=O)cc1 | inactive
26 | CC=CC[C@@H](C)C(=O)[C@H]1C(=O)N[C@@H](C(C)C)C(=O)N(C)CC(=O)N(C)[C@@H](CC(C)C)C(=O)N[C@@H](C(C)C)C(=O)N(C)[C@@H](CC(C)C)C(=O)N[C@@H](C)C(=O)N[C@H](C)C(=O)N(C)[C@@H](CC(C)C)C(=O)N(C)[C@@H](CC(C)C)C(=O)N(C)[C@@H](C(C)C)C(=O)N1C | inactive
27 | CC(C)(Cc1ccc2ccccc2c1)NC[C@@H](O)COc1cccc(Cl)c1C#N | inactive
28 | CC(C)(C)NC(=O)Nc1cccc(Nc2ncc(F)c(NC(C)(C)CO)n2)c1 | inactive
29 | CC[C@@]1(O)C[C@H](O[C@H]2C[C@H](N(C)C)[C@H](O[C@H]3C[C@H](O)[C@H](O[C@H]4CCC(=O)[C@H](C)O4)[C@H](C)O3)[C@H](C)O2)c2c(cc3c(c2O)C(=O)c2c(O)cccc2C3=O)[C@@H]1C(=O)OC | inactive
30 | CC(C)(C)COc1ccc(-n2cc(C(=O)O)cn2)cc1C#N | inactive
31 | N#Cc1ccc(NC(=O)Nc2ccccc2Br)c2n[nH]nc12 | inactive
32 | CC/C(=C(\c1ccccc1)c1ccc(OCCN(C)C)cc1)c1ccccc1 | inactive
33 | COC(=O)[C@@H]1[C@H]2C[C@H]3c4[nH]c5ccccc5c4CCN3C[C@@H]2CC[C@@H]1O | inactive
34 | CO[C@H]1C[C@@H]2CC[C@@H](C)[C@@](O)(O2)C(=O)C(=O)N2CCCC[C@@H]2C(=O)O[C@H]([C@H](C)C[C@@H]2CC[C@H](OP(C)(C)=O)[C@H](OC)C2)CC(=O)[C@H](C)C=C(C)[C@@H](O)[C@@H](OC)C(=O)[C@H](C)C[C@H](C)C=CC=CC=C1C | inactive
35 | CC1(C)CCC[C@@]2(C)[C@@H]1CC[C@@]1(C)OC(=O)C[C@H]21 | inactive
36 | COc1ccc(-n2c(C)c([N+](=O)[O-])c3ccc(O)cc32)cc1 | inactive
37 | COc1ccc2cc(-c3nc(-c4ccc(S(C)=O)cc4)[nH]c3-c3ccncc3)ccc2c1 (stereo unspecified) | inactive
38 | CO[C@@H](C(=O)N1Cc2[nH]nc(NC(=O)c3ccc(N4CCN(C)CC4)cc3)c2C1)c1ccccc1 | 1.48 µM (active)
39 | CCNc1cc(NC2CCC(O)CC2)nc(Nc2ccc3c(ccn3Cc3ccccc3)c2)n1 (stereo unspecified) | inactive
40 | Cc1c(O)cccc1C(=O)N[C@@H](CSc1ccccc1)[C@H](O)CN1C[C@H]2CCCC[C@@H]2C[C@@H]1C(=O)NC(C)(C)C | 18.7 µM (active)
41 | Cc1ccc(/C=N/NC(=O)c2ccccc2Oc2ccccc2)o1 | inactive
42 | Cc1c[nH]c(C=C2C(=O)Nc3ccccc32)c1CCC(=O)O | inactive
43 | Nc1nc(F)nc2c1ncn2[C@@H]1O[C@H](COP(=O)(O)O)[C@@H](O)[C@H]1O | 0.469 µM (active)
44 | N#CC1(c2ccc(NC(=O)c3cccnc3NCc3ccncc3)cc2)CCCC1 | inactive
45 | CC=CC(=O)N(CC)c1ccccc1C | inactive
46 | C=C1C(=O)OC2C=C(C)CCC=C(C)CCC12 (stereo unspecified) | inactive
